Measurements published in PubChem BioAssay (EPA / NIEHS).
Results filed as inconclusive are left out. The source made the active and inactive calls. The calls were made as follows, unless noted: active = hit-call score of the fitted dose curve at least 0.9, where 1 is the maximum; inconclusive = response in the unintended direction; inactive = score below 0.9.

Assays:
[1] = biological target: Bile acid receptor (Homo sapiens) (UniProt Q96RI1); assay: ATG_IR1_CIS: Attagene CIS-FACTORIAL HepG2 Assay for human Nuclear Receptor Subfamily 1 Group H Member 4 (NR1H4), IR1 submotif (AID 2282946; active = hit-call score of the fitted dose curve at least 0.9, where 1 is the maximum; inactive = score below 0.9); conditions: IR1 reporter transcription, actives raise or lower the signal
Bile acid receptor (Homo sapiens), sequence (Q96RI1 whole entry, looked up): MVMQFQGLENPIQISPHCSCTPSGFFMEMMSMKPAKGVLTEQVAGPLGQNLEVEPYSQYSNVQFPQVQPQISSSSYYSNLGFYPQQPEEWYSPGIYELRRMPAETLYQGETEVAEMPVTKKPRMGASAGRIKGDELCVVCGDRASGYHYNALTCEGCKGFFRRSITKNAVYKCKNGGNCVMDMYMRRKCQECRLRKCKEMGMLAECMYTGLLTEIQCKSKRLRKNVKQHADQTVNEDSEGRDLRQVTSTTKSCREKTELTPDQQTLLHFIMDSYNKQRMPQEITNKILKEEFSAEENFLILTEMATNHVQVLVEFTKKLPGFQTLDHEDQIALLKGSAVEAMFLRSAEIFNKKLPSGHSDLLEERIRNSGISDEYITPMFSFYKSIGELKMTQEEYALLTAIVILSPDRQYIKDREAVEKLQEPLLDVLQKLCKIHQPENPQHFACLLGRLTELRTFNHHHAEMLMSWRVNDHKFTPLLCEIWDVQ
Procedure, shortened: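 Transient MRTU transfection, HepG2; 24 h dosing; RNA → RT-PCR → 6-FAM primer extension → HpaI digest → capillary electrophoresis fluorescence. Gain/loss of signal fitted relative to DMSO.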

[2] = ATG_M_19_TRANS: Attagene TRANS-FACTORIAL HepG2 Assay for M19 Transcription Factor (Internal Marker) (AID 2282974); conditions: HepG2 Attagene TRANS-FACTORIAL M19 internal marker reporter
Procedure, shortened: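 Cells: human HepG2, transiently transfected with multiplexed reporter transcription units. Exposure: 24 h. Detection: RT-PCR of reporter mRNA with capillary electrophoresis. Analysis: gain-of-signal vs DMSO.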

[3] = ATG_GAL4_TRANS: Attagene TRANS-FACTORIAL HepG2 Assay for GAL4 (Internal Marker) (AID 2282976); conditions: HepG2 Attagene TRANS GAL4 internal marker reporter
Procedure, shortened: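 In transfected human HepG2 liver cells dosed 24 h, GAL4 reporter mRNA serves as a baseline marker. Detection by RT-PCR with fluorescent capillary electrophoresis, activity fitted upward relative to DMSO.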

[4] = biological target: Oxysterols receptor LXR-beta (Homo sapiens) (UniProt P55055); assay: ATG_LXRb_TRANS: Attagene TRANS-FACTORIAL HepG2 Assay for human Liver X Receptor beta (LXRb) (AID 2282981); conditions: HepG2 Attagene TRANS GAL4-LXRb reporter, mRNA
Oxysterols receptor LXR-beta (Homo sapiens), sequence (P55055 whole entry, looked up, the tested form may be a part): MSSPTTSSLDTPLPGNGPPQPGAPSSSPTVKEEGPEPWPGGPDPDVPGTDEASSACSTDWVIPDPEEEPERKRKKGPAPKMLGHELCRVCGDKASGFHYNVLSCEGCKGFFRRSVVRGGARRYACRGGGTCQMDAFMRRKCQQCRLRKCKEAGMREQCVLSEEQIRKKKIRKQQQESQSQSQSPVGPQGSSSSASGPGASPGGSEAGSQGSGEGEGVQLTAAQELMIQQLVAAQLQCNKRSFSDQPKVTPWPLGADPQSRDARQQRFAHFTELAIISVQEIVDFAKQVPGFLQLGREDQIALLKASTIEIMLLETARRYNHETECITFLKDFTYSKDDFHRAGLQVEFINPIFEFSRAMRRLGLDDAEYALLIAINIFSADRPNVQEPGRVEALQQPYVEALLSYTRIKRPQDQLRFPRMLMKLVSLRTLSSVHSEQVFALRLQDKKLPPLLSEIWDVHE
Procedure, shortened: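 In this TRANS format, exogenous chimeric NR-Gal4 protein activity, not endogenous factors, drives reporter expression in transfected human HepG2 cells. Exposure lasted 24 h; reporter mRNA was read by fluorescent capillary electrophoresis.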

[5] = biological target: Cellular tumor antigen p53 (Homo sapiens) (UniProt P04637); assay: ATG_p53_CIS: Attagene CIS-FACTORIAL HepG2 Assay for human p53 Transcription Factor (AID 2282994; active = hit-call score of the fitted dose curve at least 0.9, where 1 is the maximum; inactive = score below 0.9); conditions: HepG2 p53 cis-element reporter, Attagene mRNA; actives raise or lower the signal
Cellular tumor antigen p53 (Homo sapiens), sequence (P04637 whole entry, looked up): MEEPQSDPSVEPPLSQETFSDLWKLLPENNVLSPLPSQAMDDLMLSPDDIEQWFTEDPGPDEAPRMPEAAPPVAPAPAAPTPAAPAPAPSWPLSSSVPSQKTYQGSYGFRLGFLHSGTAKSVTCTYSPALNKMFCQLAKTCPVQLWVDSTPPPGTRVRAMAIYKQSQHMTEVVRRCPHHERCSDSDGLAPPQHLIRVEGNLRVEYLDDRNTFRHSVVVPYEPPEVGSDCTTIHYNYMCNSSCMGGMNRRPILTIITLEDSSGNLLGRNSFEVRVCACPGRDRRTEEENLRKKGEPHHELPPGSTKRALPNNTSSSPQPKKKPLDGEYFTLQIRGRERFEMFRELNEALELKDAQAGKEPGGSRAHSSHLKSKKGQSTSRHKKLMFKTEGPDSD
Procedure, shortened: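 HepG2 cells transiently transfected with cis-regulated multiple reporter transcription units, dosed 24 h. Reporter mRNA measured by RT-PCR, 6-FAM primer extension, HpaI digestion and capillary electrophoresis; bidirectional fit relative to DMSO.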

[6] = biological target: human Peroxisome Proliferator-activated Receptor delta (PPARd), PPARD (gene 5467) (UniProt Q03181); assay: ATG_PPARd_TRANS: Attagene TRANS-FACTORIAL HepG2 Assay for human Peroxisome Proliferator-activated Receptor delta (PPARd) (AID 2283002)
human Peroxisome Proliferator-activated Receptor delta (PPARd), PPARD (gene 5467), sequence (Q03181 whole entry, looked up, the tested form may be a part): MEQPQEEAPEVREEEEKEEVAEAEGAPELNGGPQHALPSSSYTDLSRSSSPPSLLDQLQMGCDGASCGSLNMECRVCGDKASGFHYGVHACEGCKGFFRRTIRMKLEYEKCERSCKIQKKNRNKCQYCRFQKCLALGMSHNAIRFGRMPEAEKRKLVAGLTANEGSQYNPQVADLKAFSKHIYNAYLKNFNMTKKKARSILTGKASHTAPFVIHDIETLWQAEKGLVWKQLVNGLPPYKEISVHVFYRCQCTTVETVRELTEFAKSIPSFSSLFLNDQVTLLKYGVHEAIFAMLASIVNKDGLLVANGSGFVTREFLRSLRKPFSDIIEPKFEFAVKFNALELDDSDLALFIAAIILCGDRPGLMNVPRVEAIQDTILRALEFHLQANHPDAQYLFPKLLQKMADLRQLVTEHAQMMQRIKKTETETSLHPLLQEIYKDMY
Procedure, shortened: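 HepG2 cells transiently transfected with multiplexed GAL4-UAS reporter units and exogenous chimeric NR-Gal4 proteins; 24 h compound exposure. Reporter mRNA measured by RT-PCR, 6-FAM labelling, HpaI digestion and capillary electrophoresis; gain of signal versus DMSO.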

[7] = biological target: human RAR-related Orphan Receptor beta (RORb), RORB (gene 6096) (UniProt Q92753); assay: ATG_RORb_TRANS: Attagene TRANS-FACTORIAL HepG2 Assay for human RAR-related Orphan Receptor beta (RORb) (AID 2283010)
human RAR-related Orphan Receptor beta (RORb), RORB (gene 6096), sequence (Q92753 whole entry, looked up, the tested form may be a part): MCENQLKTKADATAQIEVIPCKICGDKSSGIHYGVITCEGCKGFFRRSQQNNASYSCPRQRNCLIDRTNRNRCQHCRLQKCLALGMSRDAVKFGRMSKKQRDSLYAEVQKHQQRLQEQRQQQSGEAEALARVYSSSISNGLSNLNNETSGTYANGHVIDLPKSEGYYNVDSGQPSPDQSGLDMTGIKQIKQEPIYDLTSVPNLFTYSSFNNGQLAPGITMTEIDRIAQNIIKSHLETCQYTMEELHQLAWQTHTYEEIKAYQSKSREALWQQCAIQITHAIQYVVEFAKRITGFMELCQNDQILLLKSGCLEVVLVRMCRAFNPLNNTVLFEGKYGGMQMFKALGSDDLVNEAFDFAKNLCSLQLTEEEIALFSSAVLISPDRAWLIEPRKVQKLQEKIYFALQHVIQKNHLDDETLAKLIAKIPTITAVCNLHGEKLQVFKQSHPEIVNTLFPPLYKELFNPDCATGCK
Procedure, shortened: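 HepG2 cells transiently transfected with GAL4-UAS reporter units expressing chimeric NR-Gal4 protein; reporter mRNA measured 24 h after dosing by RT-PCR, 6-FAM labelling and capillary electrophoresis. Gain-of-signal fitted relative to DMSO baseline.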

[8] = biological target: human RAR-related Orphan Receptor gamma (RORg), RORC (gene 6097) (UniProt P51449); assay: ATG_RORg_TRANS: Attagene TRANS-FACTORIAL HepG2 Assay for human RAR-related Orphan Receptor gamma (RORg) (AID 2283011)
human RAR-related Orphan Receptor gamma (RORg), RORC (gene 6097), sequence (P51449 whole entry, looked up, the tested form may be a part): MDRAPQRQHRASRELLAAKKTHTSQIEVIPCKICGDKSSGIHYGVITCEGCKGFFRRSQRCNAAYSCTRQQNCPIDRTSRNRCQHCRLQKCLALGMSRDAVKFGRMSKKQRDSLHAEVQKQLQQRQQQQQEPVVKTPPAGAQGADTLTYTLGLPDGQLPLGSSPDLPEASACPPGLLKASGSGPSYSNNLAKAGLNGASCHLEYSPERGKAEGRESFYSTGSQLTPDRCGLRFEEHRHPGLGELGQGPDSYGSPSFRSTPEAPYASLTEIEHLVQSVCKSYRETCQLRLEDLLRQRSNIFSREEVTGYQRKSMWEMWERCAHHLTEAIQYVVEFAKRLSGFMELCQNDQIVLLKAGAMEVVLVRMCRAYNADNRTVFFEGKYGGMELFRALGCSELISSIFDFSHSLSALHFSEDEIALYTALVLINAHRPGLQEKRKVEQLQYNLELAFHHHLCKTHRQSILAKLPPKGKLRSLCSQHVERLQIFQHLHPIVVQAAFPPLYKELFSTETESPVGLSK
Procedure, shortened: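 Reporter transcripts from a transfected RORg-GAL4 chimera in HepG2 cells were quantified 24 h after dosing by RT-PCR, 6-FAM labelling, HpaI digestion and capillary electrophoresis; increases over DMSO baseline were fitted.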

[9] = biological target: human Vitamin D Receptor (VDR), VDR (gene 7421) (UniProt P11473); assay: ATG_VDR_TRANS: Attagene TRANS-FACTORIAL HepG2 Assay for human Vitamin D Receptor (VDR) (AID 2283022)
human Vitamin D Receptor (VDR), VDR (gene 7421), sequence (P11473 whole entry, looked up, the tested form may be a part): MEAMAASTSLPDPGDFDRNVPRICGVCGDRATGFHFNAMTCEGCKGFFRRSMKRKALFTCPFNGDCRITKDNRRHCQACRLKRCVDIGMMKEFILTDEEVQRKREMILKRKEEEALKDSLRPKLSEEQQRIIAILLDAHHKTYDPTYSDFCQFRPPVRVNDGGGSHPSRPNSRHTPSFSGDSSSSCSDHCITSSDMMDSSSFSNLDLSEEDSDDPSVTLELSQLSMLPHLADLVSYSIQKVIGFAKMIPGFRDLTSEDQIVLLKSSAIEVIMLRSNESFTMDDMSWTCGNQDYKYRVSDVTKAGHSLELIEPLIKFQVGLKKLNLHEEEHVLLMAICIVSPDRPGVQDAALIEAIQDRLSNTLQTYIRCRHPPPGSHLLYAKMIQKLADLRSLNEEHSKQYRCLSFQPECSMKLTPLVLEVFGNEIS
Procedure, shortened: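 Transactivation by an exogenous VDR-Gal4 chimera in transiently transfected HepG2 cells was measured as reporter transcript level 24 hours after chemical treatment. RT-PCR products were analysed by capillary electrophoresis and fitted in the positive direction relative to DMSO.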

[10] = ATG_XTT_Cytotoxicity: Cytotoxicity Assessment in the Attagene TRANS-FACTORIAL HepG2 Assay (AID 2283584)
Procedure, shortened: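 Viability endpoint from XTT after 24 h chemical exposure of reporter-transfected human HepG2 liver cells; signal loss fitted relative to DMSO negative control.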

[11] = TOX21_p53_BLA_p2_viability: Viability Assessment in the Tox21 HCT-116 p53 Agonism Beta-lactamase Assay, Phase 2 (AID 2283591);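 also: compound exposure lasted 16 h at 37 °C; actives lower the ATP signal meaning cytotoxicity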
Procedure, shortened: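 HCT-116 p53-bla cells (4000/well) rested 5 h at 37C, then received compounds in DMSO (217-fold dilution) for 16 h at 37C, 5% CO2. After the CCF4 read, CellTiter-Glo was added; ATP luminescence was read after 30 min at room temperature.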

[12] = TOX21_p53_BLA_p3_viability: Viability Assessment in the Tox21 HCT-116 p53 Agonism Beta-lactamase Assay, Phase 3 (AID 2283593);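 also: cells exposed to compound for 16 h before reading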
Procedure, shortened: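 HCT-116 cells (4000/well) rested 5 h at 37C, then got DMSO compounds by pin tool (217-fold dilution) for 16 h at 37C, 5% CO2. After the bla read, CellTiter-Glo was added and luminescence read at 30 min, room temperature.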

[13] = TOX21_p53_BLA_p4_viability: Viability Assessment in the Tox21 HCT-116 p53 Agonism Beta-lactamase Assay, Phase 4 (AID 2283597);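 also: hits lower the luminescence signal meaning cytotoxicity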
Procedure, shortened: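 Following a 16 h exposure at 37C, the treated HCT116 wells were first read for the FRET ratio. They were then lysed with CellTiter-Glo, and ATP luminescence was recorded after 30 min at room temperature.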

[14] = ACEA_ER_AUC_viability: ACEA Biosciences xCELLigence Real-Time Cell Analysis on Estrogen Receptor Agonism for Viability (AID 2283782);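 also: continuous compound exposure with impedance area under curve over 80 h; hit means loss of impedance signal meaning reduced cell growth or viability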
Procedure, shortened: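 T-47D human breast cells in phenol red-free RPMI1640 with 10% charcoal-stripped FBS were dosed with an 8-point 1:4 dilution series from 100 uM top final concentration, in duplicate. Impedance-based growth was followed for 80 h; AUC analysed versus DMSO.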

[15] = CCTE_Harrill_HTTr_Viability_MCF7: CCTE's 6-hour Cell Viability Assessment for the High-Throughput Transcriptomics (HTTr) Platform, in MCF-7 cells cultured in DMEM + 10% fetal bovine serum, Harrill Lab (AID 2284010; active = hit-call score of the fitted dose curve at least 0.9, where 1 is the maximum; inactive = score below 0.9)
Procedure, shortened: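 MCF-7 cells in DMEM + 10% FBS, 384-well, exposed 6 h to an eight-point dilution series. Membrane integrity scored by high-content imaging of propidium iodide exclusion; bidirectional fit versus DMSO.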

[16] = ATG_PPRE_CIS: Attagene CIS-FACTORIAL HepG2 Assay for human Peroxisome Proliferator-activated Response Element (PPRE) (AID 2282958; active = hit-call score of the fitted dose curve at least 0.9, where 1 is the maximum; inactive = score below 0.9); conditions: HepG2 PPRE cis-element reporter, Attagene transcription factor profiling; actives raise or lower the signal
Procedure, shortened: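 Cells are first transfected transiently with the multiplexed reporter library, then dosed for 24 h. Total RNA is reverse-transcribed, amplified, fluorescently end-labeled and HpaI-cut before capillary electrophoresis; activity is fitted bidirectionally against DMSO controls.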

[17] = biological target: Nuclear receptor subfamily 1 group I member 3 (Homo sapiens) (UniProt Q14994); assay: ATG_CAR_TRANS: Attagene TRANS-FACTORIAL HepG2 Assay for human Constitutive Androstane Receptor (CAR) (AID 2282969); conditions: HepG2 Attagene TRANS-FACTORIAL CAR reporter;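 also: activators raise reporter mRNA above DMSO so AC50 marks induction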
Nuclear receptor subfamily 1 group I member 3 (Homo sapiens), sequence (Q14994 whole entry, looked up, the tested form may be a part): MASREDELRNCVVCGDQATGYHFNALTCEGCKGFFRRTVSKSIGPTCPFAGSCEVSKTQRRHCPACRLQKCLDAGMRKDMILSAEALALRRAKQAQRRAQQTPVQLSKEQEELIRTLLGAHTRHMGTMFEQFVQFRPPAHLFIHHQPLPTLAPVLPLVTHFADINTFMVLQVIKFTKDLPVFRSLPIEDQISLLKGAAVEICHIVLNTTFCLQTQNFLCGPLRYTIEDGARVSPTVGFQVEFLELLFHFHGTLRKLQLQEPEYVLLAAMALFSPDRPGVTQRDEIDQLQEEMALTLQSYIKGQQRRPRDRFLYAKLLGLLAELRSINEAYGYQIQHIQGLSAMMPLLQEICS
Procedure, shortened: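 HepG2 cells transiently transfected with multiplexed GAL4-UAS reporter units expressing chimeric NR-Gal4 proteins; compound exposure 24 h. Reporter mRNA measured by RT-PCR, 6-FAM labelling, HpaI digestion and capillary electrophoresis; gain-of-signal fitted against DMSO baseline.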

[18] = biological target: Glucocorticoid receptor (Homo sapiens) (UniProt P04150); assay: ATG_GR_TRANS: Attagene TRANS-FACTORIAL HepG2 Assay for human Glucocorticoid Receptor (GR) (AID 2282978); conditions: HepG2 Attagene TRANS GR reporter, mRNA transcription;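 also: activators score as hits since higher reporter transcript over DMSO is fitted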
Glucocorticoid receptor (Homo sapiens), sequence (P04150 whole entry, looked up, the tested form may be a part): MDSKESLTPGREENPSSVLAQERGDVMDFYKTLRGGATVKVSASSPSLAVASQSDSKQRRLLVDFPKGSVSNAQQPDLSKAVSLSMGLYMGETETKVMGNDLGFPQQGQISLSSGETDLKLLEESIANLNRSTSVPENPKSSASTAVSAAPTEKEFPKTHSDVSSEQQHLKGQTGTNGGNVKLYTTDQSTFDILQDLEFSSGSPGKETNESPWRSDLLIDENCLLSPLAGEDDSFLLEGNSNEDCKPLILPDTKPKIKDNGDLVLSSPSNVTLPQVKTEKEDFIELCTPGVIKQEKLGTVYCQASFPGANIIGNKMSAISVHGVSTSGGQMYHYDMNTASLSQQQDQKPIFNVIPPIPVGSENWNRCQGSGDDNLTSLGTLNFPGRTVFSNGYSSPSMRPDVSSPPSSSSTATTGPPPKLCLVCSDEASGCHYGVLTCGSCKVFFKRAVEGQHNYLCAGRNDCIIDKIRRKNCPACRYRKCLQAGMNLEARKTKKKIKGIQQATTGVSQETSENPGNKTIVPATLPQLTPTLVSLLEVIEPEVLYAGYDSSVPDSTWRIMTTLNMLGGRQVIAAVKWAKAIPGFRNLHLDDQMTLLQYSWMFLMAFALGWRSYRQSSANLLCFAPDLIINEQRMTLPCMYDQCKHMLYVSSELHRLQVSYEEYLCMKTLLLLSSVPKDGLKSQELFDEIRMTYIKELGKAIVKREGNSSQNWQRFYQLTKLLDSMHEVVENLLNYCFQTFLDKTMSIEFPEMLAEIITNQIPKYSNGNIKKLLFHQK
Procedure, shortened: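 In this trans-factorial format, exogenous NR-GAL4 chimeric proteins in transfected HepG2 cells regulate GAL4-UAS reporter transcription. After 24 h treatment, reporter mRNA induction relative to DMSO is read by RT-PCR and capillary electrophoresis.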

[19] = biological target: Oxysterols receptor LXR-alpha (Homo sapiens) (UniProt Q13133); assay: ATG_LXRa_TRANS: Attagene TRANS-FACTORIAL HepG2 Assay for human Liver X Receptor alpha (LXRa) (AID 2282980); conditions: HepG2 Attagene TRANS reporter, LXRa transactivation
Oxysterols receptor LXR-alpha (Homo sapiens), sequence (Q13133 whole entry, looked up, the tested form may be a part): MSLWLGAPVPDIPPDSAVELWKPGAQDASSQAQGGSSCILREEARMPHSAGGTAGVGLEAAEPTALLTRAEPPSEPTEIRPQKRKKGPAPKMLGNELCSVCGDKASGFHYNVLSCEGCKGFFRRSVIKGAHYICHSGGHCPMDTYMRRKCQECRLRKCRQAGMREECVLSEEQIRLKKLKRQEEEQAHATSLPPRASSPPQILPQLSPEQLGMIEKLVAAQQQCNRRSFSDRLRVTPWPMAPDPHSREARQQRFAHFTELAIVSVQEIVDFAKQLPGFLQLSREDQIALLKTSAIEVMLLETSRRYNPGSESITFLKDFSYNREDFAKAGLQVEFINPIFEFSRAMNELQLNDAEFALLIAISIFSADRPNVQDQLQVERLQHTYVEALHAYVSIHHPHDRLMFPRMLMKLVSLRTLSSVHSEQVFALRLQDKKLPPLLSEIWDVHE
Procedure, shortened: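 Chemical-induced reporter mRNA measured by RT-PCR with fluorescent labelling and capillary electrophoresis after 24 h dosing of transiently transfected HepG2 cells expressing exogenous NR-Gal4 chimeras; increases scored against DMSO baseline.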

Measured: AC50

CCC[N+](=O)[O-]
inactive: [1] | [2] | [3] | [4] | [5] | [6] | [7] | [8] | [9] | [10] | [11] | [12] | [13] | [14] | [15]

O=C(O)COc1ccccc1
inactive: [4] | [5] | [10] | [11] | [12] | [13]

c1ccc(P(c2ccccc2)c2ccccc2)cc1
active: [14] 82.9 µM
inactive: [16] | [17] | [18] | [6] | [11] | [12] | [13]

CCCCCCCCCCCC#N
active: [1] 165 µM
inactive: [17] | [2] | [18] | [19] | [6] | [7] | [10] | [14]

CC1(C)[C@H](C(=O)O[C@H](C#N)c2cccc(Oc3ccccc3)c2)[C@@H]1C=C(Br)Br
inactive: [2] | [3] | [18] | [5] | [7] | [10] | [11] | [12] | [13] | [15]
active: [14] 72.7 µM

CCC(C)c1cc(C(C)(C)C)cc(-n2nc3ccccc3n2)c1O (stereo unspecified)
inactive: [1] | [16] | [2] | [5] | [8] | [9] | [10]
